MITF primary = MITF inhibitors, primary screen, biochemical, AlphaScreen, human; Microphthalmia-associated transcription factor (Homo sapiens), O75030; AlphaScreen MITF homodimerization, bead proximity signal; inhibition, % at 2.6 µM; actives 0.91% (n = 650,000); AID 1259374, 2018; in the data active = inhibition above about 50%;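 also: 0% = vehicle wells with protein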
TEAD-YAP block = TEAD-YAP interaction inhibition, primary screen, TEAD-YAP interaction inhibitor project, luminescence, HEK-TIYL cells; TEAD-Gal4/YAP UAS-luciferase luminescence; inhibition, % at 9.12 µM; actives 1.4% (n = 640,000); AID 1259422, 2018; in the data active = inhibition above about 32%;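 also: 0% = median of test compound wells and 100% = reference inhibitor wells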
FBW7 activator = FBW7 E3 ligase activators, primary screen, biochemical, AlphaScreen, human | AID 1259310, 2017 | AlphaScreen FBW7–phospho-cyclin E peptide binding, activator screen | F-box/WD repeat-containing protein 7 (Homo sapiens), Q969H0 | actives 0.13% (n = 650,000) | normalized activity (activation), % at 26.1 µM; in the data active = normalized activity above about 1.9%;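 also: purified mutant Fbw7 with reduced substrate affinity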
Target sequence (Q969H0 whole entry, looked up): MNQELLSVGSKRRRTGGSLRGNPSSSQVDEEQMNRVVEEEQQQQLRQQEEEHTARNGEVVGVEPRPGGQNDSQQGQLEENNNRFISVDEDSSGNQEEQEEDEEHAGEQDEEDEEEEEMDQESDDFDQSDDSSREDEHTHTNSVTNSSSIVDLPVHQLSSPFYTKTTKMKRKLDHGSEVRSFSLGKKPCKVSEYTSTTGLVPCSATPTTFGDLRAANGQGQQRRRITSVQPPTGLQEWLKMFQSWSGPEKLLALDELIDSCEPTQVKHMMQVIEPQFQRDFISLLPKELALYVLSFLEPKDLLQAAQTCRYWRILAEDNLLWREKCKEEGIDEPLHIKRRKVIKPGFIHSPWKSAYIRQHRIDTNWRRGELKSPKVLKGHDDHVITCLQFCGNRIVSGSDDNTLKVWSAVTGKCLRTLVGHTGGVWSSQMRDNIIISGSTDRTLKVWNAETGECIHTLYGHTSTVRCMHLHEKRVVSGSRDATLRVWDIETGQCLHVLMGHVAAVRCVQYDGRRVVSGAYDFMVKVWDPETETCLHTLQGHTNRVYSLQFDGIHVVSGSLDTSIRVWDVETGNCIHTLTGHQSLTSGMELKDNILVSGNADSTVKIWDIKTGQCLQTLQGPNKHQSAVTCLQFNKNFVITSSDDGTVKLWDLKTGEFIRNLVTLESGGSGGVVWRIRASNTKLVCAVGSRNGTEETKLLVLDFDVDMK
GPR151 activ = activators of human GPR151, primary screen, cell-based, PathHunter beta-arrestin, luminescence | PathHunter beta-arrestin GPR151 cells | actives 1% (n = 650,000) | G-protein coupled receptor 151 (Homo sapiens), Q8TDV0 | activation, % at 11.2 µM | AID 1508602, 2020; in the data active = activation above about 4.9%;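 also: 0% = median of compound wells and 100% = cells with positive control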
GPR151 conf act = GPR151 activators, triplicate retest, confirmation, cell-based, PathHunter beta-arrestin, luminescence | shares compounds with GPR151 activ | activation, % at 11.2 µM | 6,700 tested, under 10 active | GPR151 PathHunter beta-arrestin cells, 90 min; % of EA-reagent control over plate median | AID 1508609, 2020;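 active = mean percent activation across replicates above the confirmation screen cutoff of 4.91%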
GPR119 ag = GPR119 activators in beta-arrestin cells, counter-screen for GPR151 activator project, cell-based, PathHunter beta-arrestin, luminescence, triplicate | actives 0.3% (n = 6,700) | AID 1508611, 2020 | shares compounds with GPR151 activ | 90 min; 0 = compound-well median, 100 = enzyme-acceptor control | activation, % at 11.2 µM;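 active = mean percent activation in the counterscreen above 29.09%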;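 also: counterscreen on off-target GPR119 to flag nonselective hits from the GPR151 activator screen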
The depositor's hits bear a star; / = no result given. Rows were chosen to be rich in hits. Some 3.5% of all compounds tested hit in one or more screens of this group.

SMILES	MITF primary	TEAD-YAP block	FBW7 activator	GPR151 activ	GPR151 conf act	GPR119 ag
Cc1cc(/C=C2\C(=O)NC(=O)N(c3ccc(F)cc3)C2=O)c(C)n1C1CC1	2.8	-2.6	0.0	-0.9	/	/
CC(C)CNS(=O)(=O)c1ccc(NC(N)=O)cc1	-0.8	-6.4	0.2	-0.9	/	/
COC(=O)C(Cc1c[nH]c2ccccc12)NC(=O)C(=O)c1c(C)[nH]c2ccccc12 (configuration not stated)	7.5	3.4	0.1	6.9*	-0.2	6.3
N#C/C(=C\c1ccc(-c2nc3ccccc3s2)o1)C(N)=O	9.0	-39.8	0.0	-1.7	/	/
CCN(CC)c1ccc(/C=N/N2C(=O)c3ccccc3C2=O)cc1	-2.2	9.2	0.0	-0.3	/	/
CS(=O)(=O)N(CC(=O)Nc1ccc(F)c(Cl)c1)c1ccccc1F	-0.3	10.7	0.1	0.1	/	/
Cc1cccc(-c2nc(CCNC(=O)Cc3ccccc3)cs2)c1	-1.6	-0.8	-0.1	5.8*	0.8	5.0
O=C1CC(c2ccccc2[N+](=O)[O-])c2ccc3c(O)cccc3c2N1 (configuration not stated)	-4.3	5.7	0.1	5.3*	-0.1	1.5
CC(=O)Nc1ccc(NC(=O)CN2C(=O)CC(c3ccccc3)Sc3ccccc32)cc1 (configuration not stated)	-10.2	-1.9	-0.1	0.8	/	/
O=C(CN1CCN(c2ccc(Cl)cc2)CC1)Nc1ccc(OCc2ccccc2)cc1	1.5	17.5	0.3	1.3	/	/
COc1ccc(CN2CCSCC2)c(OC)c1	0.2	-2.1	-0.1	-1.0	/	/
COc1cc(OC)c(CN2CCC(CO)(CCOc3ccccc3)CC2)c(OC)c1	9.2	11.2	0.1	5.4*	-0.8	-12.3
CC1CCCN(S(=O)(=O)c2cccc(-c3cn4cccnc4n3)c2)C1 (configuration not stated)	1.9	-2.3	0.1	5.0*	1.7	2.4
O=C(CN1C(=O)c2ccccc2C1=O)NCC(=O)OCC(=O)c1ccc([N+](=O)[O-])cc1	13.8	7.1	0.8	-0.2	/	/
COc1ccc(Cl)cc1C(=O)Nc1c2c(nn1-c1ccc(C)cc1C)CS(=O)(=O)C2	11.1	-3.3	0.2	5.3*	0.7	2.2
COc1ccccc1C(=O)N/N=C(\C)CC(=O)Nc1ccccc1Br	-0.6	-41.2	0.0	7.6*	-0.1	8.9
Cc1cc(C(=O)N2CCCC(C(=O)Nc3cccc(-c4ccc(F)cc4)c3)C2)no1 (configuration not stated)	-5.3	12.5	-0.1	2.3	/	/
NS(=O)(=O)c1ccc(NC(=S)NC(=O)C(c2ccccc2)c2ccccc2)cc1	1.6	-5.0	-0.4	5.4*	0.0	-5.7
NC(=O)C1CCN(c2nnc(-c3ccccc3)c3ccccc23)CC1	10.8	1.8	0.1	-2.9	/	/
Cc1sc2nc(C(C)C)n3c(=O)n(Cc4ccccn4)nc3c2c1C	-3.0	-2.5	-0.1	12.6*	-0.7	1.1
CC(C)CCn1c(=O)c2sccc2n2c(CCCC(=O)O)nnc12	14.2	1.5	0.5	5.2*	-0.1	-2.5
O=C(Nc1ccc2c(c1)OCCO2)c1cc(=O)c(OCc2ccccc2)c[nH]1	-0.8	4.2	-0.1	8.1*	-0.2	-1.1
CCOc1ccccc1NC(=O)C1CCCN(c2c(CC)c(C)nc3ncnn23)C1 (configuration not stated)	-10.7	-1.1	0.0	0.1	/	/
C=CCNC(=O)C(C)Oc1ccc(Br)cc1 (configuration not stated)	7.1	1.0	0.1	3.0	/	/
CCOc1ccc(CNC(=O)c2cc(=O)[nH]c3ccccc23)cc1	3.9	-7.6	0.1	5.0*	-0.6	-7.0
CC(=O)c1cccc(NC(=O)c2ccoc2C)c1	-4.1	4.4	0.1	5.9*	-0.7	-8.6
COc1ccc(S(=O)(=O)NNC(=S)NCC2CCCO2)c(OC)c1 (configuration not stated)	0.9	-1.1	0.0	5.0*	-0.9	-10.3
COc1ccc(C(=O)N/C(=C/c2cccc([N+](=O)[O-])c2)C(=O)Nc2cc(Cl)ccc2C)c(Cl)c1	-11.0	-7.8	0.0	11.6*	-0.3	-6.0

Screening results from PubChem BioAssay.
